Assay outcomes from PubChem BioAssay.
mHTT CaM bind = inhibitors of human mutant huntingtin-calmodulin interaction; AlphaScreen His-mHTT/GST-CaM binding, luminescence; inhibition, % at 15 µM; hit rate 3.6% among 190,000;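 note: 0% = both proteins with DMSO and 100% = one protein alone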
Pf apPOL block = Pf-apPOL DNA polymerase inhibition; Recombinant Pf-apPOL, molecular beacon fluorescence, 1.5 h; inhibition, % at 10 µM; hit rate 0.25% among 210,000; AID 1794808
An asterisk follows results filed as active; ! = not confirmed by another sample. Only a selection was taken, and hits are over-represented in it overall. Cut-off read from the data, not from the text of the source: active = inhibition above about 50%; inactive = the rest.

How did Cc1ccc(C2CC(c3ccccc3)=NN2C(=O)CN2CCOCC2)cc1 (stereo not given) do in these assays?
mHTT CaM bind: 36; Pf apPOL block: -6

What do the screens show for `O=C(C1CCCCC1)N1CCN(c2nc(CN3CCCCCC3)cs2)CC1`?
mHTT CaM bind: 96*; Pf apPOL block: 34

What do the screens show for `COc1ccc(NC(=O)C(N)Cc2c[nH]c3ccccc23)cc1` (stereo not given)?
mHTT CaM bind: 46; Pf apPOL block: -18

What do the screens show for `Cc1ccc(-c2nc(-c3ccc([N+](=O)[O-])cc3)no2)cc1C`?
mHTT CaM bind: -2; Pf apPOL block: 1

What do the screens show for `O=[N+]([O-])c1ccc(Nc2ccc(F)cc2)cc1`?
Pf apPOL block: -2

Results for COc1ccc(C2=NN(C(=O)CN3CCOCC3)C(c3cccc(OC)c3OC)C2)cc1 (stereo not given) ?
mHTT CaM bind: 6; Pf apPOL block: -3

Results for Cc1[nH]nc(-c2ccccc2)c1Br ?
mHTT CaM bind: -9; Pf apPOL block: 2

Results for O=S(=O)(O)c1cc2cc3ccccc3cc2[nH]1 ?
Pf apPOL block: 2

What do the screens show for `O=C1Nc2ccccc2C1=Nc1ccc(C(=O)c2ccccc2)cc1`?
mHTT CaM bind: 3; Pf apPOL block: 0

Results for COc1cccc(C2=NC3(CCN(C)CC3)NC(c3cccc(OC)c3O)C2)c1 (stereo not given) ?
mHTT CaM bind: 25; Pf apPOL block: -1

What do the screens show for `CCc1ccc(NC(=O)N2CCC(c3nc4cccnc4n3CC)C2)cc1` (stereo not given)?
mHTT CaM bind: 2; Pf apPOL block: -10

What do the screens show for `CCn1c(C(=O)NCC2CC2)cc2scc(Br)c21`?
mHTT CaM bind: 2; Pf apPOL block: -8

Results for COc1cccc(CC(=O)N2CCCC3(C2)Nc2ccccc2NC3=NC(C)(C)C)c1 (stereo not given) ?
mHTT CaM bind: 78*; Pf apPOL block: 0

What do the screens show for `COCCC1CCN(C(=O)Cc2cccnc2)CC1`?
mHTT CaM bind: 1; Pf apPOL block: -4

Results for Cc1ccc(-n2c(SCC(=O)NCc3ccccc3)nc3c(c2=O)SCC3)cc1 ?
mHTT CaM bind: -1; Pf apPOL block: -6

How did Cc1ccc(C2C3=C(Nc4ncnn42)c2ccccc2OC3c2cccc([N+](=O)[O-])c2)cc1 (stereo not given) do in these assays?
mHTT CaM bind: 50*; Pf apPOL block: 0

How did Oc1ccc(Br)cc1C=Nc1ccc(Br)cc1 do in these assays?
mHTT CaM bind: -1; Pf apPOL block: -3

What do the screens show for `CC1=Nc2ccccc2C1=Cc1sc(=N)n(-c2nccs2)c1O`?
mHTT CaM bind: 100*; Pf apPOL block: 0

Results for COc1ccc(C(Nc2cc(C)ccn2)c2ccc3cccnc3c2O)cc1OC (stereo not given) ?
mHTT CaM bind: 100*; Pf apPOL block: 3

What do the screens show for `Cc1nc(C)n2ccn(Cc3ccc(C#N)cc3)c(=O)c12`?
mHTT CaM bind: 8; Pf apPOL block: 8

What do the screens show for `COc1cc2c(c(OC)c1[N+](=O)[O-])C=CC1(O2)N(C)c2ccccc2C1(C)C` (stereo not given)?
mHTT CaM bind: 32; Pf apPOL block: 3

Results for CCCCNC(=O)c1sc2ncn(CC(=O)Nc3cccc(C(F)(F)F)c3)c(=O)c2c1C ?
mHTT CaM bind: 68*; Pf apPOL block: -4

What do the screens show for `COCCN=C1Nc2ccccc2NC12CCCN(C(=O)Cc1ccc(Cl)cc1)C2` (stereo not given)?
mHTT CaM bind: 100*; Pf apPOL block: -7

What do the screens show for `O=C(C=Cc1ccnc2ccccc12)c1ccc(O)cc1`?
mHTT CaM bind: 3; Pf apPOL block: -11

Results for O=C1C2=C(Nc3[nH]n(-c4ccccc4)c(=O)c3C2c2ccc([N+](=O)[O-])cc2)c2ccccc21 (stereo not given) ?
mHTT CaM bind: 50*; Pf apPOL block: 1

How did CC(C)OC(=O)Cn1cnc2c(-c3ccc(F)cc3)csc2c1=O do in these assays?
mHTT CaM bind: -7; Pf apPOL block: -1

Results for CC(=O)Nc1cccnc1-c1ccc(C(=O)Nc2ccc(C)cc2)cc1 ?
mHTT CaM bind: 1; Pf apPOL block: 17

What do the screens show for `COc1ccc(CNC(=O)c2nc3nc(-c4ccccc4)cc(C(F)(F)F)n3n2)cc1`?
mHTT CaM bind: 22; Pf apPOL block: -5

Results for Oc1ccc(/C=C/c2nc(-c3ccccc3O)n(-c3ccccc3)n2)cc1 ?
mHTT CaM bind: 92*; Pf apPOL block: 6

Results for CCC(C)NC(=O)c1c[nH]n2c(=O)c(Cc3ccccc3Cl)c(C)nc12 (stereo not given) ?
mHTT CaM bind: 59*; Pf apPOL block: -4

Results for CC1Cc2cc(C(=O)Nc3nccs3)ccc2O1 (stereo not given) ?
mHTT CaM bind: 10; Pf apPOL block: -11

What do the screens show for `CCC1=NN(C(=O)c2cccc(C)c2O)C(O)(c2ccc(Br)cc2)C1` (stereo not given)?
mHTT CaM bind: 87*; Pf apPOL block: -4

Results for Cc1ccc2ccc(C(Nc3ccccn3)c3ccc(O)cc3)c(O)c2n1 (stereo not given) ?
mHTT CaM bind: 93*; Pf apPOL block: 2
